Data reported in a collection of fitness landscapes (doi:10.1126/science.1257360).
Whole data set: some 140,000 sequences, median “enrichment ratio after two sorts for PhoP signalling” near 0, cut for the highest 2% near 11. What follows is part of a selection rich in the highest values, with near analogues and random picks from the rest.

B1: PhoQ; a variant is named by its letters at X, in order, P23837 (parent)
chain: MKKLLRLFFPLSLRVRFLLATAAVVLVLSLAYGMVALIGYSVSFDKTTFRLLRGESNLFYTLAKWENNKLHVELPENIDKQSPTMTLIYDENGQLLWAQRDVPWLMKMIQPDWLKSNGFHEIEADVNDTSLLLSGDHSIQQQLQEVREDDDDAEMTHSVAVNVYPATSRMPKLTIVVVDTIPVELKSSYMVWSWFIYVLSANLLLVIPLLWVAAWWSLRPIEALAKEVRELEEHNRELLNPATTRELTSLVRNLNRLLKSERERYDKYRTTLTDLTHSLKTPLXXLQXXLRSLRSEKMSVSDAEPVMLEQISRISQQIGYYLHRASMRGGTLLSRELHPVAPLLDNLTSALNKVYQRKGVNISLDISPEISFVGEQNDFVEVMGNVLDNACKYCLEFVEISARQTDEHLYIVVEDDGPGIPLSKREVIFDRGQRVDTLRPGQGVGLAVAREITEQYEGKIVAGESMLGGARMEVIFGRQHSAPKDE

Variants of: B1
Assay: enrichment ratio after two sorts for PhoP signalling (ratio (wild type AVST 3.29)); higher = more functional
Conditions: with PhoP (E. coli)

Variant | enrichment ratio
HWKG | ≤ 0.25
HYVN | ≤ 0.25
FNKS | ≤ 0.25
WKFR | ≤ 0.25
VMIH | ≤ 0.25
FQCV | ≤ 0.25
WICM | ≤ 0.25
SICL | 11.3
TTTM | 19.4
GTTM | 4.35
SIRL | ≤ 0.25
SICM | 14.4
KYTM | ≤ 0.25
YTTM | 8.49
SITM | 22.9
KYCM | ≤ 0.25
SRTM | 1.44
KYCL | ≤ 0.25
NSAY | ≤ 0.25
MERT | ≤ 0.25
IMPC | ≤ 0.25
AHIW | ≤ 0.25
YHGK | ≤ 0.25
MHLE | ≤ 0.25

Variant | enrichment ratio
TWGP | ≤ 0.25
GSVG | ≤ 0.25
LTTM | ≤ 0.25
QETM | ≤ 0.25
SIGQ | 10.4
KYCQ | ≤ 0.25
SICQ | 27.6
STTM | 14.3
SIPM | 19.8
SIPA | 0.817
KYPM | ≤ 0.25
VWYY | ≤ 0.25
EDMQ | ≤ 0.25
VNHC | ≤ 0.25
AYRQ | ≤ 0.25
YGPP | ≤ 0.25
IQKL | ≤ 0.25
GASY | ≤ 0.25
SPIT | ≤ 0.25
AGYW | ≤ 0.25
SSLH | 11.4
KYLH | ≤ 0.25
SYLH | 0.355
ATLH | 11.5

Variant | enrichment ratio
SRLH | ≤ 0.25
SPLH | ≤ 0.25
ITLH | ≤ 0.25
SELH | 19.4
LTLH | ≤ 0.25
NSLH | ≤ 0.25
KSLH | ≤ 0.25
STLH | 12.2
ASPV | 0.706
LLVM | ≤ 0.25
PRDH | ≤ 0.25
IQGR | ≤ 0.25
RVGK | ≤ 0.25
TQAC | 4.85
VIMQ | ≤ 0.25
WTKP | ≤ 0.25
ENII | ≤ 0.25
YTLH | 0.617
TTLH | 19.7
GTLH | 8.02
MYEQ | ≤ 0.25
SELV | 19.5
TELV | 25.1
NQLV | ≤ 0.25

Variant | enrichment ratio
TQLV | 26.3
QELV | ≤ 0.25
YGLT | 7.13
YGLS | 7.31
NELV | 2.93
SLLV | 6.62
EQLV | ≤ 0.25
SILV | 2.22
YGLA | 12.8
WPNN | ≤ 0.25
YKHG | ≤ 0.25
AFWQ | ≤ 0.25
GIFI | ≤ 0.25
TQRG | ≤ 0.25
LAFQ | 2.23
NEYD | ≤ 0.25
EVIK | ≤ 0.25
QFDL | ≤ 0.25
MRMI | ≤ 0.25
SINK | 1.25
RMYK | ≤ 0.25
GTLV | 7.85
YYLV | ≤ 0.25
MILV | 13

Variant | enrichment ratio
YTLV | 15.7
MIHK | ≤ 0.25
ITLV | 7.88
FTLV | 10.2
MFLV | ≤ 0.25
CTLV | 0.326
ATLV | 12.7
LTLV | 1.55
TTLV | 17.9
FHSF | ≤ 0.25
HDGN | ≤ 0.25
TQVH | 8.69
LPSI | ≤ 0.25
ANRW | ≤ 0.25
MCHW | ≤ 0.25
GFAN | ≤ 0.25
KGPY | ≤ 0.25
FSLV | 8.86
KSLV | ≤ 0.25
SFLV | 1.19
SKLV | 12
SKHK | ≤ 0.25
KQLV | ≤ 0.25
SSLV | 16.8

Variant | enrichment ratio
NSLV | 2.78
SALV | 14.6
TSLV | 14.6
DLQF | ≤ 0.25
PGYR | ≤ 0.25
QDIQ | ≤ 0.25
RNIE | ≤ 0.25
YSWN | ≤ 0.25
IQID | ≤ 0.25
LDQS | ≤ 0.25
STLV | 15.4
MELV | 18.1
NFLV | ≤ 0.25
DPLV | ≤ 0.25
MMLV | ≤ 0.25
YGLV | 13.5
KYLV | ≤ 0.25
SYLV | 0.334
MPLV | ≤ 0.25
SPLV | ≤ 0.25
SQLV | 11.8
QPLV | ≤ 0.25
ITPL | ≤ 0.25
WHNG | ≤ 0.25

Variant | enrichment ratio
TSSF | 9.67
YPTT | ≤ 0.25
ISMW | ≤ 0.25
FIHY | ≤ 0.25
QLFD | 3.39
HRQG | ≤ 0.25
YGLM | 13
YGWM | ≤ 0.25
YGDM | 0.798
HFAL | ≤ 0.25
SCRE | ≤ 0.25
DVLL | ≤ 0.25
TISE | 24.4
DDSE | 1.96
SLSE | 1.48
RISE | ≤ 0.25
TESE | 20
NASE | ≤ 0.25
QESE | ≤ 0.25
KASE | ≤ 0.25
TASE | 11.3
AISE | 2.44
NESE | ≤ 0.25
SESE | 24.9

Variant | enrichment ratio
HLPY | ≤ 0.25
MSKE | ≤ 0.25
YPSK | ≤ 0.25
TVFP | ≤ 0.25
VDTN | ≤ 0.25
SDSE | ≤ 0.25
GNSE | ≤ 0.25
TVSE | 14.1
SRSE | ≤ 0.25
SISE | 12.6
DPSE | ≤ 0.25
SPSE | ≤ 0.25
SQSE | 11.4
LNSE | ≤ 0.25
KYSE | ≤ 0.25
SNSE | 16.4
NVSE | ≤ 0.25
FFRE | ≤ 0.25
EVVH | ≤ 0.25
TGPK | ≤ 0.25
GKHW | ≤ 0.25
FNVA | ≤ 0.25
KTII | ≤ 0.25
GGSE | ≤ 0.25

Variant | enrichment ratio
TGSE | 7.38
SGSE | 15.4
IEKG | ≤ 0.25
LARL | ≤ 0.25
SSPS | ≤ 0.25
YHLR | ≤ 0.25
MSPM | ≤ 0.25
MSPI | ≤ 0.25
MSYD | ≤ 0.25
MSTA | ≤ 0.25
MSGM | 6.76
MSWI | 14.1
MSCA | 0.541
MSCS | 0.763
MSYI | 12.1
MSWM | 23.7
MSYK | ≤ 0.25
MSCI | 16.7
KTWF | ≤ 0.25
YIVR | ≤ 0.25
DSYR | ≤ 0.25
WDLV | ≤ 0.25
SPGS | ≤ 0.25
AEGC | 2.22

Variant | enrichment ratio
MSAS | 12.6
MSFY | 12.3
MAFL | 12.9
MSFD | ≤ 0.25
MSQM | ≤ 0.25
WIAS | ≤ 0.25
KAFL | ≤ 0.25
MSSF | 0.41
MSSM | 11.9
NAFL | 0.25
KSFY | ≤ 0.25
MSAT | 7.26
PAHY | ≤ 0.25
AKLK | ≤ 0.25
MEND | ≤ 0.25
PTHW | ≤ 0.25
AVIT | 1.3
MIMD | ≤ 0.25
LLDF | ≤ 0.25
NAWF | ≤ 0.25
PFLK | ≤ 0.25
RPFK | ≤ 0.25
MSFC | 14.1
MSLA | 5.33

Variant | enrichment ratio
MSTD | ≤ 0.25
MSLF | 1.86
MSFA | 2.31
MSGI | 17.5
MSGR | ≤ 0.25
MSHP | ≤ 0.25
MSHQ | 12
MSTC | 1.5
MSLM | 15.9
MSGD | ≤ 0.25
IAPP | ≤ 0.25
NMIK | ≤ 0.25
DCGT | ≤ 0.25
EMPS | ≤ 0.25
NEEL | ≤ 0.25
MHMN | ≤ 0.25
NGVW | ≤ 0.25
MRHM | ≤ 0.25
MSGA | 0.29
MSHM | 22
MSGQ | 14.3
MSCF | 1.71
MEFL | 8.98
KSHM | ≤ 0.25

Variant | enrichment ratio
MSLY | 0.424
MSFL | 13.3
KSFL | ≤ 0.25
MSGG | ≤ 0.25
MSTI | 18.2
SKYM | ≤ 0.25
CCSC | ≤ 0.25
FTRK | ≤ 0.25
MDDW | ≤ 0.25
ADPG | ≤ 0.25
VPPG | ≤ 0.25
LIYG | ≤ 0.25
MSRL | ≤ 0.25
MSCV | 15.3
MSTW | ≤ 0.25
MSEL | ≤ 0.25
MSWL | 14.4
MSCE | ≤ 0.25
GKQS | ≤ 0.25
SDCI | 4.22
QYNK | ≤ 0.25
GGPL | ≤ 0.25
SNVY | 1.11
AAII | 12.4

Variant | enrichment ratio
NAII | ≤ 0.25
KKII | ≤ 0.25
ADII | 1.41
AKII | 13.6
KAII | ≤ 0.25
DMTW | ≤ 0.25
IQGQ | ≤ 0.25
GIPQ | ≤ 0.25
CVSL | ≤ 0.25
GTSL | 9.63
CTSL | 11.6
YTSL | ≤ 0.25
TTSL | 17.6
KQSL | ≤ 0.25
TVPF | ≤ 0.25
QVGW | 2.43
EDEG | ≤ 0.25
FEDM | ≤ 0.25
